# Only some compounds are listed: those with a hit (about 6.2% of all), similar ones and a draw of the others.
# RORg inh – blocks mouse ROR gamma transcriptional activity; P51450; Drosophila S2 Gal4-RORgamma UAS-luciferase reporter, 20 h; Potency, µM (highest dose often 53.6 µM), for inactives: at the highest dose activity change, negative = inhibition, usual class: inhibitors; 310,000 compounds, 5.4% hits; AID 2551; note: nearly all actives have a fitted effect of over 60% in size
# Target sequence (P51450 whole entry, looked up, the tested form may be a part): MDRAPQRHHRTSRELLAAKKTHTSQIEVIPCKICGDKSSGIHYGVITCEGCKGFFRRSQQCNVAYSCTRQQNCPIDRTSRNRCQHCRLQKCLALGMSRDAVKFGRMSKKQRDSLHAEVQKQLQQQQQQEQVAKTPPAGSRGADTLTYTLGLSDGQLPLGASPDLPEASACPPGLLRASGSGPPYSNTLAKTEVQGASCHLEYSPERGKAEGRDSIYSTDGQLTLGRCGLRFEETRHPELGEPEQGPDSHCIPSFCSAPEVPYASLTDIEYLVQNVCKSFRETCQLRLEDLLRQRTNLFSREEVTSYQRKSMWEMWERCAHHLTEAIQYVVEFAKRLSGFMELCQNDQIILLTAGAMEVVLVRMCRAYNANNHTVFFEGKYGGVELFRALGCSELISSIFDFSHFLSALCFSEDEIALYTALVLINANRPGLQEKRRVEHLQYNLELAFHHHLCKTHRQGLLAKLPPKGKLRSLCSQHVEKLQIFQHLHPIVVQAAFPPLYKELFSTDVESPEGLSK
#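 Drosophila S2 cells stably expressing Gal4-DBD/mouse RORγ fusion under metallothionein promoter plus UAS-luciferase; compound 1 h, then 700 uM CuSO4 induction for 20 h at ambient temperature; inhibition read as reduced luminescence.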
# Gal4-VP16 FLuc – Gal4-VP16 reporter inhibition counter-screen | Drosophila S2 Gal4-VP16 UAS-luciferase, luminescence, 20 h | Potency, µM (top dose mostly 53.6 µM), without a hit: top-dose activity, negative = inhibition, hits mostly inhibitors | 310,000 compounds, 3.5% hits | AID 2546;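 note: Gal4-VP16 expression switched on by copper sulfate through the metallothionein promoter; nearly all actives have a fitted effect of over 50% in size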
# Luc counter – blocks Kinase-Glo luciferase, a counter-screen artifact; Kinase-Glo luciferase, ATP luminescence, 8 min; Potency, µM (top dose mostly 38.3 µM), for inactives: top-dose activity change, negative = inhibition, hits mostly inhibitors; 200,000 compounds, 0.28% hits; AID 1379; note: nearly all actives have a fitted effect of over 60% in size
#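 Luminescence was the read-out, taken after 8-minute incubation at ambient temperature. Luciferase turned over luciferin with 10 uM ATP in imidazole pH 7.2 buffer containing KCl, MgCl2, Tween 20 and BSA.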
# Starred values were filed as active, the others as inactive; ? = inconclusive; . = not tested or not shown; [ ] = dose if it differs, or a comment. Calls come from the whole dose curve; as a rule, active = well fitted curve in the direction sought with a large enough effect; inconclusive = small, poorly fitted or top-dose-only effect, or another doubt; inactive = no such curve, though single readings can be large; an effect the other way counts as inactive or inconclusive. % is set by controls: 0 for no effect and ±100 for the full control effect; potency is the fitted concentration of half-maximal effect.
SMILES,RORg inh,Gal4-VP16 FLuc,Luc counter
C/C(=N/NC(=O)C1CCCC1)c1ccc(NC(=O)C(F)(F)F)cc1,8.7%,11.3%,.
Cc1nn(-c2ccccc2Cl)c(Cl)c1/C=N/Nc1nc2ccccc2s1,1µM*,0.316µM*,-7.6%
Fc1cccc(Cc2noc(CN3CCSCC3)n2)c1,-30.0%,-4.0%,.
CCCCCn1c(=S)[nH]c2ncccc2c1=O,1.12µM*,2.82µM*,-0.7%
O=C(c1cc(COc2ccc3ncccc3c2)on1)N1CCCC1,?,12.6µM*,.
NC(=O)c1ccc(NC(=O)COC(=O)CCC(=O)c2ccc(Cl)cc2)cc1,12.8%,-9.1%,-1.2%
Nc1nonc1-n1nnc(C(=O)N/N=C/c2cccs2)c1-c1ccc2c(c1)OCO2,7.94µM*,10µM*,.
Cc1ccc2nc(C)/c(=N\O)c(C)nc2c1,11.2µM*,-1.8%,-5.6%
O=S(=O)(NCC(c1cccnc1)N1CCN(Cc2ccccc2)CC1)c1cc(F)ccc1F (stereo unspecified),-0.4%,0.6%,.
Cc1ccc(NC(=S)C2=C(O)c3sccc3N(C)S2(=O)=O)cc1,12.6µM*,15.8µM*,-0.6%
CCCNC(=S)Nc1ccc(F)cc1F,?,8.8%,.
COc1ccc(/C=C/C(=O)Nc2cc(C(F)(F)F)ccc2Cl)cc1,-3.9%,-17.9%,-1.1%
NCC1O[C@H](O[C@@H]2C(O)[C@H](O[C@H]3OC(CO)C(O)C(N)C3O)[C@@H](N)C[C@H]2N)[C@@H](N)CC1O (stereo partly specified),-6.7%,-10.7%,-2.6%
CCOC(=O)Nc1ccc2c(c1)N(C(=O)CCN(CC)CC)c1ccccc1S2=O (stereo unspecified),?,12.6µM*,.
COc1ccccc1C1C([N+](=O)[O-])=CC([N+](=O)[O-])=CN1C (stereo unspecified),?,11.2µM*,-2.3%
CC1CCCCC1NC(=O)COCc1cc(-c2cccs2)on1 (stereo unspecified),8.4%,7.1%,.
CCOc1cc(C(=O)Nc2ncn[nH]2)cc(OCC)c1OCC,-38.0%,-7.7%,0.5%
COC(=O)CSc1nc2ccc(C)cc2[nH]1,8.4%,3.6%,4.1%
CC(=O)c1ccc(N(CC(=O)NCc2ccc3c(c2)OCO3)C(=O)c2csnn2)cc1,-20.8%,16.6%,.
CCOC(=O)c1cnn(-c2nc(C)nc3sc4c(c23)CCC4)c1N,-2.5%[10 µM],6.2%,11.3%
CCOC(=O)C1(CC2CCCCO2)CCN(S(=O)(=O)c2ccsc2)CC1 (stereo unspecified),-18.0%,3.9%,-0.2%
CN1CCN(C(=S)Nc2cc([N+](=O)[O-])ccc2Cl)CC1,-5.3%[10 µM],1.2%,-1.8%
CC(C)C[C@H](NC(=O)c1nc[nH]c1C(=O)NC1CCN(C(=O)OC(C)(C)C)CC1)C(=O)OC(C)(C)C,3.16µM*,7.08µM*,.
CCC(C)CCN1C(Nc2ccccc2)=NC[C@@H]1C (stereo partly specified),-10.4%,1.3%,.
CC(=O)Nc1ccc(NC(=O)c2ccccc2Nc2ccccc2)cc1,-1.4%,-3.7%,.
SMILES,RORg inh,Gal4-VP16 FLuc,Luc counter
C=CCCCCCCCCc1nc(=S)[nH][nH]1,12.6µM*,-3.3%,-1.6%
CC1(C)Cc2c(cnn2-c2ccc(F)cc2)C(NC(=O)CN2CCCCC2=O)C1 (stereo unspecified),3.55µM*,15.8µM*,.
O=C(COC(=O)c1ccc2c(=O)n3c(nc2c1)CCC3)Nc1ccc(OC(F)F)cc1,1.9%,5.8%,5.2%
Fc1ccc2c(c1)c1n[nH]c(=S)nc1n2CCc1ccccc1,1.41µM*,2.82µM*,.
C=CCC1S/C(=N/N=C/c2cccs2)NC1=O (stereo unspecified),2µM*,5.62µM*,-6.0%
O=C(c1cccc(F)c1)N1CCC2(CC1)CCN(c1ccc(-c3ccccc3)cc1)CC2,-20.1%,10.2%,-1.7%
CN(C)c1ncnc2c1NC1=C(S2)C(=NCCCC(=O)O)CC(C)(C)C1,-33.0%,-0.6%,-2.4%
CSc1ccccc1OCc1cc(C(=O)NCCc2nc(C)cc(C)n2)no1,19.2%,-5.5%,.
Nc1ccc2oc(-c3cccc(Br)c3)nc2c1,13.6%,-4.4%,-6.5%
CN(C)C(=S)NC(=O)C12CC3(C)CC(C)(CC(C)(C3)C1)C2,2.51µM*,-23.3%,.
COc1ccc(/C=N/Nc2nonc2N)cc1,-8.0%,3.6%,-5.0%
S=C(NCc1ccc(Cl)cc1)Nc1ccccc1,2.24µM*,3.55µM*,6.1%
COc1cccc(NC(=O)/C=C/c2ccc([N+](=O)[O-])cc2)c1,0.8%,7.2%,.
C[C@H]1Cc2c(-c3ccccc3)nc3c(c2CO1)CN(S(=O)(=O)c1ccc(C#N)cc1)CC3,.,.,-8.3%[7.66 µM]
CCOc1ccc(CC(=O)N/N=C/c2cccnc2)cc1OCC,-8.3%,0.6%,.
COc1ccccc1NS(=O)(=O)c1cc(NC(=O)Nc2ccc(Cl)cc2Cl)ccc1N1CCCCC1,32.3%,-5.6%,-2.3%
O=C(Nc1nccs1)c1ccc(-c2ccc(Cl)cc2Cl)o1,3.55µM*,5.01µM*,-5.3%
CN1/C(=C\C(=S)Nc2ccccc2)C(C)(C)c2ccccc21,?,?,-0.3%
Nc1nc(-c2ccc(F)cc2)cc(C(F)(F)F)n1,-2.1%,5.2%,-4.7%
CC(C)CC(OC(=O)c1ccco1)C(=O)NC1CCCC1 (stereo unspecified),6.5%,-9.2%,.
Cc1cc(NC(=O)CSc2ccc(Cl)cc2)no1,31.9%,-6.1%,-2.0%
COc1ccccc1OCCn1cc(/C=N/NC(N)=S)c2ccccc21,0.501µM*,2µM*,2.3%
Cc1[nH]c2ccccc2c1CCNC(=O)CCC(=O)c1ccccc1,9.1%,0.5%,1.5%
O=C(CN1CCN(Cc2ccccc2)CC1)N1CCCCCC1,-25.3%,8.2%,-0.5%
FC(F)(F)c1ccccc1-c1cc(NCc2cccs2)ncn1,12.8%,2.1%,.
SMILES,RORg inh,Gal4-VP16 FLuc,Luc counter
CS(=O)(=O)Nc1cccc(-c2nccc(NCc3cccs3)n2)c1,18.7%,-12.3%,.
Cn1c(CCCNC(=O)c2ccccc2)nc2ccccc21,0.8%,2.8%,1.9%
CCN(CC)CCn1c(NC(=O)c2ccc(Cl)cc2)nc2ccccc21,2µM*,2.51µM*,-2.4%
C/C(=N\NC(=S)NCC(C)(C)C)c1cc(F)cc(F)c1O,2.82µM*,3.98µM*,.
Cc1cc(C)c2cccc(N)c2n1,-0.2%,1.5%,-0.9%
Cc1ccc2cn[nH]c2c1NC(N)=S,8.2%,-13.5%,2.4%
COC(=O)C1=C(C(=O)OC)[C@@H]2Nc3ccccc3[C@@]23C[C@@H](C(=O)OC)N(S(=O)(=O)c2c(C)noc2C)C3=N1,.,.,-6.8%[7.66 µM]
COc1ccccc1/C=C/C=N/NC(=O)c1cc(-c2ccc(C)o2)[nH]n1,12.6µM*,?,.
Cc1ccc(S(=O)(=O)CCC(=O)c2ccc(F)cc2)cc1,3.98µM*,2.82µM*,.
COc1ccc(S(=O)(=O)NCCCN2CCCC2=O)cc1OC,-1.1%,3.3%,.
O=C1c2ccccc2-c2n[nH]c3cccc1c23,-20.9%,6.7%,-1.4%
CCOc1ccccc1OCC(=O)Nc1nc2ccccc2[nH]1,5.62µM*,?,3.0%
COc1ccc(-c2noc(-c3ccc(Cl)cc3)n2)cc1,3.8%[0.365 µM],.,-1.2%

# High-throughput results deposited in PubChem BioAssay by National Center for Advancing Translational Sciences (NCATS).
